Screening results from PubChem BioAssay.
Hits are enriched below; roughly 3.5% of the tested compounds scored in any of these assays.
MITF inh: MITF inhibitors, primary screen, biochemical, AlphaScreen, human; Microphthalmia-associated transcription factor (Homo sapiens), O75030; AlphaScreen MITF homodimerization, bead proximity signal; inhibition, % at 2.6 µM; actives 0.91% (n = 650,000); in the data active means inhibition above about 50%;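 further: 0% = vehicle wells with protein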
FBW7 act: FBW7 E3 ligase activators, primary screen, biochemical, AlphaScreen, human | F-box/WD repeat-containing protein 7 (Homo sapiens), Q969H0 | AlphaScreen FBW7–phospho-cyclin E peptide binding, activator screen | normalized activity (activation), % at 26.1 µM | actives 0.13% (n = 650,000) | AID 1259310, 2017; in the data active means normalized activity above about 1.9%;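 further: purified mutant Fbw7 with reduced substrate affinity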
Target sequence (Q969H0 whole entry, looked up): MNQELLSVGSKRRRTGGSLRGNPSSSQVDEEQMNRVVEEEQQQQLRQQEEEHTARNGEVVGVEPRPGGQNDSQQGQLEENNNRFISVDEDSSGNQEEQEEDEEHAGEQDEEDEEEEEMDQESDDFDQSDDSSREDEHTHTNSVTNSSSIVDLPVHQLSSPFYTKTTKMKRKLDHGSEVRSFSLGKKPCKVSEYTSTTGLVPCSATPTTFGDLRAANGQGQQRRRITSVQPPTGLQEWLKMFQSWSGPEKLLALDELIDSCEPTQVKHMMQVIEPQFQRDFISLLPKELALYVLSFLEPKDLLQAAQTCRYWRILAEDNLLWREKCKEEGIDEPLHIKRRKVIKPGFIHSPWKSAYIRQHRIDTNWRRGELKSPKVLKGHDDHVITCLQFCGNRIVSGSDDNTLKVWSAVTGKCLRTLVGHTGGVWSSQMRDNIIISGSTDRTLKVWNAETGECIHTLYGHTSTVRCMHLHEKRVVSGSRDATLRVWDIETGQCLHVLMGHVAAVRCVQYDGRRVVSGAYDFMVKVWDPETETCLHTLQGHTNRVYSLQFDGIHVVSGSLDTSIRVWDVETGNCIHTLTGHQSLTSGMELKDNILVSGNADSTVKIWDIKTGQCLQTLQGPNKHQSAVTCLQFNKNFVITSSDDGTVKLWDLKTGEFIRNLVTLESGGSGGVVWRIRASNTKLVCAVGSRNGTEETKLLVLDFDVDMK
TEAD-YAP inh: TEAD-YAP interaction inhibition, primary screen, TEAD-YAP interaction inhibitor project, luminescence, HEK-TIYL cells | TEAD-Gal4/YAP UAS-luciferase luminescence | AID 1259422, 2018 | actives 1.4% (n = 640,000) | inhibition, % at 9.12 µM; in the data active means inhibition above about 32%;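 further: 0% = median of test compound wells and 100% = reference inhibitor wells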
GPR151 ag: activators of human GPR151, primary screen, cell-based, PathHunter beta-arrestin, luminescence | G-protein coupled receptor 151 (Homo sapiens), Q8TDV0 | PathHunter beta-arrestin GPR151 cells | activation, % at 11.2 µM | actives 1% (n = 650,000) | AID 1508602, 2020; in the data active means activation above about 4.9%;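 further: 0% = median of compound wells and 100% = cells with positive control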
GPR151 confirm: GPR151 activators, triplicate retest, confirmation, cell-based, PathHunter beta-arrestin, luminescence | shares compounds with GPR151 ag | 6,700 tested, under 10 active | activation, % at 11.2 µM | GPR151 PathHunter beta-arrestin cells, 90 min; % of EA-reagent control over plate median;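 active means mean percent activation across replicates above the confirmation screen cutoff of 4.91%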
GPR119 ag: GPR119 activators in beta-arrestin cells, counter-screen for GPR151 activator project, cell-based, PathHunter beta-arrestin, luminescence, triplicate. shares compounds with GPR151 ag. 90 min; 0 = compound-well median, 100 = enzyme-acceptor control. AID 1508611, 2020. activation, % at 11.2 µM. actives 0.3% (n = 6,700);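 active means mean percent activation in the counterscreen above 29.09%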;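 further: counterscreen on off-target GPR119 to flag nonselective hits from the GPR151 activator screen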
* = called active by the depositor; nt = no result shown.

SMILES | MITF inh | FBW7 act | TEAD-YAP inh | GPR151 ag | GPR151 confirm | GPR119 ag
COc1cccc(CC2(C3CCN(Cc4ccccc4F)CC3)NC(=O)N(C)C2=O)c1 (stereo unspecified) | 1 | 0 | 8 | 5.0* | 1 | 4
COc1ccc(C2CC(=O)C(C=Nc3ccc([N+](=O)[O-])cc3)=C(O)C2)cc1 (stereo unspecified) | -6 | 0 | 0 | -1 | nt | nt
Cc1nn(CC(=O)OCC(=O)NC(=O)c2ccc(OC(F)F)cc2)c(C)c1[N+](=O)[O-] | -11 | 0 | 0 | 6.6* | 1 | 5
CCc1nc2nc(C)cc(N3CCN(C4CCCCC4)CC3)n2n1 | -24 | 0 | -2 | 1 | nt | nt
O=S1(=O)CCC(NCc2cccs2)C1 (stereo unspecified) | 5 | 0 | 2 | 2 | nt | nt
CC(C)(C)c1ccc(C(=O)N(CCO)Cc2cc3cc4c(cc3[nH]c2=O)OCO4)cc1 | -11 | 0 | -2 | 1 | nt | nt
COc1ccc(-n2nc3cc(C)c(NC(=O)c4cccs4)cc3n2)cc1 | -8 | 0 | -52 | 5.1* | 0 | 10
CN1CCC(N(C)Cc2cc([N+](=O)[O-])ccc2O)CC1 | 10 | 0 | 2 | 6.0* | 0 | 1
CCOC(=O)C1C(=O)CC(C)(O)C(C(=O)OCC)C1c1ccc(CC)cc1 (stereo unspecified) | 6 | 0 | 5 | 1 | nt | nt
COc1ccccc1CNC1CCCN(c2nc(C)c3cc(F)ccc3n2)CC1 (stereo unspecified) | 7 | 0 | -1 | 5.4* | 0 | 14
O=S(=O)(/C=C/c1ccccc1)N1CCCC(N2CCN(c3ccccc3)CC2)C1 (stereo unspecified) | 1 | 0 | 20 | 5.6* | 0 | 6
Cn1c(=O)c2sccc2n2c(CCCC(=O)Nc3cccc(F)c3)nnc12 | 2 | 0 | 1 | 0 | nt | nt
CCN1CCN(CCCOc2ccc(Cl)c(Cl)c2)CC1 | 28 | 0 | -12 | 1 | nt | nt
COc1cc(/C=N\Nc2cc(=O)n(C)c(=O)n2C)ccc1O | 21 | 0 | 24 | 5.7* | -1 | -11
CCOC(=O)c1sc(-c2ccccc2)cc1NC(=S)NC(=O)CN1C(=O)CCC1=O | 6 | 0 | -3 | 7.7* | 1 | 7
O=C(CCCn1c2ccccc2c(=O)c2ccccc21)Nc1cc(Sc2ccc(F)cc2)cc([N+](=O)[O-])c1 | -1 | 1 | 6 | -1 | nt | nt
Cc1cc(NC(=O)CSc2nc3cc4c(cc3c(=O)n2CCC(=O)N2CCN(c3ccccc3)CC2)OCO4)n[nH]1 | 1 | 0 | 7 | -1 | nt | nt
CCCCN1/C(=C/c2ccc3ccccc3[n+]2CC)Sc2cc(NC(C)=O)ccc21 | 18 | 0 | 16 | 0 | nt | nt
NC(=O)C1(N2CCCCC2)CCN(C(=S)Nc2ccc(F)c(Cl)c2)CC1 | 13 | 0 | -1 | 5.1* | 0 | 6
O=C(Nc1cccc(N2CCC(NCc3cccnc3)CC2)c1)C1CC1 | 0 | 0 | -9 | 5.5* | 1 | 19
CCOC(=O)C1CCN(c2ccc(C=C3C(=O)N(C)C(=O)N(C)C3=O)cn2)CC1 | -1 | 0 | -5 | 5.2* | 0 | 4
O=C1Nc2cc(C(=O)N3CCN(Cc4ccc5c(c4)OCO5)CC3)ccc2NC1CS(=O)(=O)Cc1ccccc1Cl (stereo unspecified) | -12 | 0 | 22 | 0 | nt | nt
Cn1c(=O)oc2cc(S(=O)(=O)N3CCN(C4CCCCC4)CC3)ccc21 | 4 | 0 | -12 | -1 | nt | nt
N#Cc1c(NC(=O)CN2CCN(c3ccccc3F)CC2)sc2c1CCCC2 | -4 | 0 | -16 | 6.6* | 0 | 8
O=C(O)COc1ccc(/C=N/NC(=O)Cn2nnc(-c3ccccc3Cl)n2)cc1 | 19 | 1 | 3 | 7.8* | 0 | -11
SMILES | MITF inh | FBW7 act | TEAD-YAP inh | GPR151 ag | GPR151 confirm | GPR119 ag
CC(=O)C1=C(C)NC(SCC(N)=O)=C(C#N)C1c1cccc([N+](=O)[O-])c1 (stereo unspecified) | 13 | 0 | 0 | 9.3* | 2 | 8
COc1ccc(S(=O)(=O)CCC(=O)Nc2cccc(Cl)c2C)cc1 | 17 | 0 | 3 | 0 | nt | nt
CCN(CC(=O)O)S(=O)(=O)c1cc(Cl)ccc1Cl | 14 | 0 | 2 | 0 | nt | nt
COc1cc(Nc2nc3ccccc3n3nnnc23)cc(OC)c1 | 6 | 0 | -22 | -2 | nt | nt
COc1cc([N+](=O)[O-])ccc1NC(=O)CSc1nnc(CNc2ccc(F)cc2)n1C | 11 | 0 | 5 | -1 | nt | nt
CCc1cccc(NC(=O)C2CCCC2)c1 | 7 | 0 | -17 | 10* | 0 | -11
Cc1ccc(CNC(=O)C(=O)NCc2ccccn2)cc1 | -8 | 0 | 4 | 1 | nt | nt
CC(=O)NCC1Cc2cccc(-c3ccc(S(C)(=O)=O)cc3)c2O1 (stereo unspecified) | 8 | 0 | 6 | 7.3* | 0 | 12
COc1cccc(CN2CCC3(CC2)CC3C(=O)NCc2cccc(C(F)(F)F)c2)c1O (stereo unspecified) | -4 | 0 | -3 | 5.0* | 1 | 13
COc1cc(Br)c(/C=C(\C#N)c2nc3ccccc3[nH]2)cc1OC | -7 | 1 | -21 | 1 | nt | nt
c1ccc2c(-c3nc(NC4CC4)c4ncn(C5CCCCC5)c4n3)csc2c1 | -3 | 0 | -13 | 7.5* | -1 | -16
Cc1cc(NC2CC2)nc(N2C3CCC2CC(O)(c2ccc(F)cc2)C3)n1 (stereo unspecified) | -23 | 0 | -10 | -1 | nt | nt
CCn1nc(C)c(CN2CCC3(CC2)CC3C(=O)NCc2ccccc2)c1C (stereo unspecified) | -3 | 0 | 8 | 5.4* | 0 | 0
COc1cc(C(=O)Oc2ccccc2N)cc(OC)c1OC | 5 | 0 | 3 | 4 | nt | nt
Cn1cc(CNC(=O)c2cc([N+](=O)[O-])ccc2Cl)cn1 | 1 | 0 | 7 | 0 | nt | nt
CSc1ccc(/C=C(\NC(=O)c2ccccc2)C(=O)N2CCCCCC2)cc1 | 11 | 0 | 0 | -1 | nt | nt
NNC(=S)NCCc1ccc(Cl)cc1 | 5 | 0 | 13 | 0 | nt | nt
CC(C)c1ccc(-c2csc(NC(=O)c3cc(Cl)cc(Cl)c3)n2)cc1 | -9 | 0 | 0 | -1 | nt | nt
